Rows were chosen to be rich in hits. Some 0.69% of all compounds tested hit in one or more screens of this group.
A-T KAP1 phos: candidate therapy for ataxia-telangiectasia; F2112 A-T fibroblasts, KAP-1 phosphorylation AlphaLISA; neocarzinostatin DNA damage 30 min before lysis; Potency, µM (top dose mostly 57.5 µM), without a hit: top-dose activation, usual class: activators; 320,000 tested, 0.19% active; AID 485349; further: potency means the concentration at half of the fitted maximal effect; % of control where 0% means no effect; nearly all actives have a fitted effect of over 45% in size
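hTERT-immortalized A-T patient fibroblasts (F2112), 500 cells/well in OPTI-MEM, 1% FBS, got compounds for 60 min, then NCS for 30 min at 37C. Lysates were then assayed for phospho-KAP-1 by AlphaLISA (anti-pKAP1 donor, anti-KAP1 acceptor beads), 6 hr at 25C.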
Integrin act MD: activates integrin-mediated alleviation for muscular dystrophy | alpha7betagal myoblasts, beta-gal FDG fluorescence, 48 h | Potency, µM (highest dose often 38.3 µM), without a hit: top-dose activation, hits mostly activators | 350,000 tested, 0.064% active | AID 624291;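 further: potency means the concentration at half of the fitted maximal effect; 100% = response of the positive control SU9516; nearly all actives have a fitted effect of over 60% in size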
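alpha7betagal+/- myoblasts (passage 13, 250/well) treated 48 h at 37C with compounds at 1:260 dilution of DMSO stock. Lysed, then beta-galactosidase activity read as FDG fluorescence (ex 480/em 540) after 30 min, with pre-read for autofluorescence.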
TCR act: T cell receptor activation; primary human leukocytes, anti-CD3, IL-2 HTRF, 48 h; Potency, µM (series often up to 9.22 µM), without a hit: top-dose activation of IL-2 secretion, hits mostly activators; 330,000 tested, under 10 active; AID 504894; further: % of control where 0% means no effect
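Activity was scored as IL-2 release from primary human leukocytes given only a TCR signal (a-CD3 beads) plus compound for 48 hr. Detection used a two-antibody HTRF format read at 665nm.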
Tb PFK inh: inhibitors of T. brucei phosphofructokinase; O15648; T. brucei PFK, ADP-Glo luminescence; Potency, µM (series often up to 57.5 µM), for inactives: top-dose activity, negative = inhibition, actives largely listed as inhibitors; 330,000 tested, 0.17% active;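 further: potency means the concentration at half of the fitted maximal effect; 0% = uninhibited 1x PFK enzyme wells and -100% = no-enzyme wells; nearly all actives have a fitted effect of over 60% in size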
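Activity is normalized to no-enzyme wells (full inhibition) and 1.25 nM enzyme wells (no inhibition). Reaction: 0.5 mM F6P, 0.1 mM ATP, 45 min RT, ADP-Glo luminescence; concentration-response curves fitted and classed by quality.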
PKM2 activator: PKM2 (human) enzyme activation | P14618 | AID 1631 | Potency, µM (titrated, usually from 57.5 µM), inactives show at the top dose activation, usual class: activators | purified PKM2, Kinase-Glo ATP luminescence, activation; response scale: 0% is enzyme alone, no compound | 260,000 tested, 0.34% active; further: potency means the concentration at half of the fitted maximal effect; on the % scale 0 is the no-effect control and ±100 the full control effect; nearly all actives have a fitted effect of over 55% in size
Target sequence (P14618 whole entry, looked up): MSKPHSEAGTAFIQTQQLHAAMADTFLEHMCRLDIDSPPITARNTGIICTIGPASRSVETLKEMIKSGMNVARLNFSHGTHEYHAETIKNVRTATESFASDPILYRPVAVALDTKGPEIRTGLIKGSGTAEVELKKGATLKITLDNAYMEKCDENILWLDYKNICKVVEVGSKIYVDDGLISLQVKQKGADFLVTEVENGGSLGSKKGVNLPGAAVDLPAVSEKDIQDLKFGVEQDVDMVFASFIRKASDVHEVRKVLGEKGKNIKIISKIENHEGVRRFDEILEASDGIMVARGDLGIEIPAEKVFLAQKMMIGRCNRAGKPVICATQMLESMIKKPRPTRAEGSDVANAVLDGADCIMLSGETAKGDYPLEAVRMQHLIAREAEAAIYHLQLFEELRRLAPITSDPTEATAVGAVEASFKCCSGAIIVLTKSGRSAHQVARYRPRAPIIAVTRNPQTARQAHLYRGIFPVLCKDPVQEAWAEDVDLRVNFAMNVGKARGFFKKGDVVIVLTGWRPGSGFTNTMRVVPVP
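Kinase-Glo luminescence reports ATP generated from ADP (0.1 mM) and PEP (0.5 mM) by purified hPK-M2 after 1 h at room temperature, pH 7.2 imidazole buffer; intermediate enzyme activity allows detecting inhibitors and activators.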
IL-2 act: activates IL-2 in a cell-based reporter assay; IL-2 activation reporter assay, cell-based qHTS; stimulated with anti-CD3/CD4/CD28 beads; in transgenic mouse T cells; activation, % (series mostly up to about 46 µM); 360,000 tested, 0.065% active; AID 652025; in the data active means activation above about 50%; inconclusive means mostly about 30% to 49%; further: 0% is about no effect
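Using fluorescent plate cytometry, EGFP and DsRed are detected in transgenic mouse T cells stimulated 18 h at 37 degrees C with antibody-coated beads after 60 min compound pretreatment.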
* = called active by the depositor; u = inconclusive; x = no result given; [ ] = another dose, or the depositor's remark. Unless noted, the call rests on the fitted dose curve; in most records, active means well fitted curve in the direction sought with a large enough effect; inconclusive means small, poorly fitted or top-dose-only effect, or another doubt; inactive means no such curve, though single readings can be large; an effect the other way counts as inactive or inconclusive.

SMILES	A-T KAP1 phos	Integrin act MD	TCR act	Tb PFK inh	PKM2 activator	IL-2 act
COc1ccc(Cn2c3ccc(OC)cc3c3nc4ccccc4nc32)cc1	5%	2%	0%[46.1 µM]	-2%	9%	267*
CCCCCCN(C(=O)CCCCCN1C(=O)NC(c2ccccc2-c2ccccc2)C(C(=O)OCc2ccccc2)=C1C)C(C(=O)NCCCC)c1ccc(OCC(=O)OC)c(C(=O)OC)c1 (configuration not stated)	x	x	x	x	10%	x
COc1ccc(OC)c(S(=O)(=O)NCc2ccccn2)c1	-5%	-21%	3%	-4%	-5%	3
NC(=O)c1ccc2nc(NC(=O)c3ccc(N)cc3)sc2c1	35µM*	-8%	8%	-3%	-2%	6
Cc1nc(N2CCOCC2)c2nc(-c3ccccc3)n(CCCN(C)C)c2n1	x	x	x	x	-1%	x
Clc1ccc(N2N=C(c3cccs3)CC2c2ccco2)cc1 (configuration not stated)	22µM*	0%	-4%	3%	1%	0
CC(=O)Nc1sc(N/N=C/c2ccccc2F)nc1-c1ccc(C)cc1	3%	-10%	2%	-6%	10µM*	0
COc1cc(CNCc2ccc(C(=O)O)cc2)ccc1OCc1ccc(F)cc1	-9%	4.5µM*	16%	-1%	x	1
O=c1c2ccccc2nc(SCc2ccccc2)n1CC1CCCO1 (configuration not stated)	14µM*	-18%	6%	1%	14%	-1
O=c1oc2ccc(Br)cc2cc1S(=O)(=O)c1ccc(F)cc1	29%	-1%	3%[46.1 µM]	4%	2.8µM*	-1
CC(C)(C)NC(=O)C(c1ccc(I)cc1)N(CCN1CCOCC1)C(=O)CCCNC(=O)c1ccccc1 (configuration not stated)	x	x	x	x	6%	x
CCC(=O)N1N=C(c2cccs2)CC1c1ccco1 (configuration not stated)	5%	-16%	-3%	2%	5%	0
O=C(N[C@@H](c1ccccc1)[C@@H]1C[C@H]1C(=O)NCc1ccccc1)OCc1ccccc1	x	x	x	x	-2%	x
Cc1ccc(S(=O)(=O)N2CCCC2)cc1[N+](=O)[O-]	6%	4%	5%[46.1 µM]	0%	6%	0
CCOc1ccc2oc(C(=O)OCC(=O)NC(=O)NC)c(C)c2c1	1%	7.1µM*	0%	-7%	4%	0
c1ccc(-c2nn3c(Cn4nnc5ccccc54)nnc3s2)cc1	1%	-12%	x	-8%	-5%	-2
COc1ccc(-c2sc3ccccc3c2C#CC2(O)CCCCC2)cc1	32µM*	18%	2%	-2%	11%	-1
CCc1ccc(/C=C2/SC(=S)N(CCC(=O)Nc3cccnc3)C2=O)cc1	5%	34%	1%	1%	4%	54*
O=C(Nc1ccc(Cl)cc1N1CCOCC1)C1CCCCC1	9%	7.1µM*	1%	-11%	2%	-2
CC(C)OP(=O)(OC(C)C)C(O)c1ccc(N(C)C)cc1 (configuration not stated)	5µM*	-2%	-4%	0%	2%	1
CC1CCN(C(=O)C2CCC(CNS(=O)(=O)c3cccc4cccnc34)CC2)CC1 (configuration not stated)	4%	x	x	2%	21%	x
O=c1[nH]c(=O)c2nc3c4ccccc4c4ccccc4c3nc2[nH]1	-1%	20%	-4%	-1%	11µM*	7
O=c1c2sccc2nc(SCc2cc(=O)n3cc(Br)ccc3n2)n1Cc1ccccn1	3%	-18%	3%	-15%	7.9µM*	3
CC(NC(=O)c1cn(C)c2ccc(S(=O)(=O)N3CCCC3)cc2c1=O)c1ccccc1 (configuration not stated)	10%	2.8µM*	-4%	2%	x	-5
O=C(CN1CCN(c2ccccn2)CC1)Nc1cccc(F)c1	-2%	-2%	4%	-6%	x	0
SMILES	A-T KAP1 phos	Integrin act MD	TCR act	Tb PFK inh	PKM2 activator	IL-2 act
NC(=S)N/N=C/c1cn(-c2ccccc2)nc1-c1cccnc1	-8%	-57%	7%	-1%	-3%	-5
Cc1cc2[nH]c(=O)c(=O)[nH]c2cc1S(=O)(=O)Nc1ccccc1F	-5%	3%	-2%	1%	10µM*	0
COc1ccc(N(CCC#N)S(=O)(=O)c2cccc3nsnc23)cc1	-12%	9%	2%	-2%	-2%	-2
NS(=O)(=O)c1cccc(NC(=O)COC(=O)c2ccccc2SCC(=O)N2CCCC2)c1	-1%	11%	-4%[46.1 µM]	-2%	x	-3
CC(=O)Nc1cccc(NC(=O)CSc2ccc(-c3cccnc3)nn2)c1	2%	10%	4%	-2%	32µM*	-3
CC1CCCC(C)N1C(=O)CSc1nnc(C2CCCCC2)o1 (configuration not stated)	32µM*	19%	-2%	2%	-7%	-3
CCn1cc(S(=O)(=O)c2ccc(C)cc2)[nH]c1=O	0%	-2%	11%	-1%	15%	-5
O=S(=O)(c1ccc2ccccc2c1)N1CCN=C1SCc1cccnc1	4%	-3%	3%	-2%	18µM*	4
NC(=O)C(=O)N/N=C/c1c(F)c(F)c(F)c(F)c1F	-7%	-58%	2%	-2%	x	1
CC#CCN1c2ccccc2[C@]23C[C@@H](C(=O)OC)N(S(=O)(=O)c4ccc(C)cc4)C2=NC(C(=O)OC)=C(C(=O)OC)[C@H]13	x	x	x	x	-3%[11.5 µM]	x
COC(=O)c1ccc(S(=O)(=O)N2CCCN(Cc3cccc(Br)c3F)CC2)n1C	40µM*	-52%	-3%	-1%	0%	0
Cn1ncc(SCc2ccccc2)c(Cl)c1=O	6%	-66%	4%	2%	18µM*	0
COc1ccc(S(=O)(=O)Nc2ccc(S(=O)(=O)Nc3nccs3)cc2)cc1	1%	13µM*	3%	1%	13µM*	-1
